PMP22 txn prim – PMP22 gene transcription modulation; 2% of 43,000 active; S16 Pmp22-F2sN Schwann cells, FLuc/NLuc coincidence luminescence, 24 h; Potency, µM (highest dose often 57.5 µM), without a hit: at the top dose activity change, negative = inhibition, hits mostly inhibitors; active means clear falling dose curves in both reporters; inconclusive means both reporters move, but less clearly or upward; inactive means either reporter flat; the % is the NLuc reporter signal
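qHTS, 1536-well. Cells seeded, compounds added by pin tool, 24 h 37C. Nano-Glo reagent 1 (lysis/FLuc), 10 min RT, read; Stop&Glo, 10 min RT, read NLuc.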
p53null 39C kill – p53 null cell cytotoxicity, nonpermissive temperature; 0.97% of 55,000 active; AID 904; Potency, µM (titrated, usually from 46.1 µM), without a hit: top-dose activity, negative = cell killing, most hits filed as cytotoxic; H1299 p53-null (neo) cells, 39C, ATPlite viability, 24 h;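 further: 0% = DMSO only and -100% = full killing by 100 µM tamoxifen; nearly all actives have a fitted effect of over 50% in size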
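Luminescent ATP signal reported cell survival after H1299 lines (neo, p53 null; or p53 A138V) received up to 46 uM compound and 24 hr incubation at 39C.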
OvCa metastasis – blocks SKOV3ip1 adhesion and invasion in omental model; Potency, µM (series often up to 45.8 µM), for the others: at the highest dose activity change, negative = inhibition, hits mostly inhibitors; 0.1% of 46,000 active; SKOV3ip1-GFP adhesion/invasion on 3D omental model, fluorescence;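 further: plate controls were DMSO wells for no effect and tomatine positive control wells for full effect; nearly all actives have a fitted effect of over 65% in size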
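Primary human omental fibroblast/mesothelial 3D culture pre-formed 48 h. SKOV3ip1-GFP cells added with compounds (0.36-46 umol/L), incubated 2 h RT/16 h 37 C, fixed; GFP cells quantified at 488/509 nm.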
mTORC1 inh – mTORC1 pathway inhibition measured by phospho-rpS6; Tsc2-/- p53-/- MEF, phospho-rpS6 immunofluorescence/PI, 24 h; Potency, µM (doses to about 38.3 µM), for inactives: top-dose activity change, negative = inhibition, most hits filed as inhibitors; 0.78% of 44,000 active;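 further: plate controls were DMSO for no effect and rapamycin for full effect; nearly all actives have a fitted effect of over 50% in size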
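Readout is phospho-S6 Alexa 488 signal normalized to PI per well, reported as % active cells with thresholds set from rapamycin (7.5 nM) and DMSO controls. Cells: Tsc2-/-, p53-/- MEFs, 24 hrs compound at 37 C; PI cell number serves as viability.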
p53null 32C kill – kills p53 null cells at the permissive temperature. H1299-neo p53 null cells, ATP luminescence, 24 h, 32C. Potency, µM (series often up to 46.1 µM), for inactives: top-dose activity change, negative = cytotoxicity, hits mostly cytotoxic. 0.62% of 55,000 active. AID 903;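 further: 0% = DMSO only and -100% = full killing by 100 µM tamoxifen; nearly all actives have a fitted effect of over 55% in size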
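Cytotoxicity: H1299-neo (no p53), 32C, 24 h treatment. Concentrations up to 46 uM. Readout cellular ATP, luminescence. Normalization to DMSO basal and tamoxifen 100 uM maximal kill.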
S16 F2sN tox – toxic to S16 Pmp22-F2sN Schwann cells. S16 Pmp22-F2sN Schwann cells viability, CellTiter-Glo, 24 h. Potency, µM (doses to about 57.5 µM), for the others: top-dose activity change, negative = cytotoxicity, hits mostly cytotoxic. 0.48% of 43,000 active; further: nearly all actives have a fitted effect of over 65% in size
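Viability was measured by CellTiter-Glo luminescence (15 min, room temperature). This followed 24 h at 37 °C of compound exposure (23 nL pin transfer) in S16 Pmp22-F2sN Schwann cells, 500-1,000 per well.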
* = called active by the depositor; i = inactive; u = inconclusive; x = no result given; [ ] = remark or other dose. Only some compounds are listed: those with a hit (about 3.1% of all), similar ones and a draw of the others. Unless noted, the call rests on the fitted dose curve; in most records, active means well fitted curve in the direction sought with a large enough effect; inconclusive means small, poorly fitted or top-dose-only effect, or another doubt; inactive means no such curve, though single readings can be large; an effect the other way counts as inactive or inconclusive. Unless noted, on the % scale 0 is the no-effect control and ±100 the full control effect; potency means the concentration at half of the fitted maximal effect.

SMILES	PMP22 txn prim	p53null 39C kill	OvCa metastasis	mTORC1 inh	p53null 32C kill	S16 F2sN tox
CO[C@H]1C=CC=C(C)C(=O)NC2=CC(=O)C(NCCN(C)C)=C(C[C@@H](C)C[C@H](OC)[C@@H](O)[C@@H](C)C=C(C)[C@@H]1OC(N)=O)C2=O	x	x	-7%	x	x	x
Cc1ccc(CSc2nc3cccnc3n2Cc2ccc(C(=O)NCc3cccs3)cc2)cc1	-12%	16µM*	1%	-7%	u	23%
COc1ccc(C2Oc3nc(SC)nnc3-c3ccccc3N2C(C)=O)cc1 (centres undefined)	u	u	i	9%	7%	1%
CC1(C)CC(=O)c2sc(NC(=O)c3cccs3)nc2C1	x	1.1µM*	x	x	2.2µM*	x
CS(=O)(=O)Nc1ccc(-c2nc3ccccc3s2)cc1	-7%	1.6µM*	2%	-5%	4µM*	2%
C=CC(=O)N1CCC[C@@H](n2nc(-c3ccc(Oc4ccccc4)cc3)c3c(N)ncnc32)C1	x	x	0%	x	x	x
CCc1ccc(NC(=O)CSC2=Nc3ccccc3C3=NC(CCC(=O)NCc4ccccc4)C(=O)N23)cc1 (centres undefined)	-24%	3%	8%	-8%	-2%	7%
COc1ccccc1-c1c(C)nn2c(N3CCN(c4ccc(Cl)cc4)CC3)cc(C)nc12	-23%	24%	4%	5%	3%	-3%
Cc1cc(-c2ncc(CC(=O)Nc3ccc(-c4cnccn4)cn3)cc2C)ccn1	x	x	-1%	x	x	x
CN(C)[C@@H](CCOc1cccc2ccccc12)c1ccccc1	x	x	4%	x	x	x
Cc1cc2n(n1)CCC(=O)N2Cc1ccc(C(=O)Nc2ccc(F)cc2F)cc1	u	23%	6%	-19%	11%	-12%
CC[C@@]1(O)C[C@H](O[C@H]2C[C@H](N(C)C)[C@H](O[C@H]3C[C@H](O)[C@H](O[C@H]4CCC(=O)[C@H](C)O4)[C@H](C)O3)[C@H](C)O2)c2c(cc3c(c2O)C(=O)c2c(O)cccc2C3=O)[C@@H]1C(=O)OC	x	x	6%	x	x	x
CC[C@H]1OC(=O)[C@H](C)[C@@H](O[C@H]2C[C@@](C)(OC)[C@@H](O)[C@H](C)O2)[C@H](C)[C@@H](O[C@@H]2O[C@H](C)C[C@H](N(C)C)[C@H]2O)[C@](C)(O)C[C@H](C)C(=NOCOCCOC)[C@H](C)[C@@H](O)[C@]1(C)O	x	x	-16%	x	x	x
COCCNC(=O)C1CCN(C(=O)c2cc3sccc3n2Cc2ccc(Cl)cc2)CC1	10µM*	9%	i	1%	11%	u
Cc1ccc2sc(N(Cc3cccnc3)C(=O)CCS(=O)(=O)c3ccccc3)nc2c1C	u	5%	u	-4%	-11%	u
O=C(NCCc1ccccc1Cl)c1ccc2c(c1)nc1n2CCOC1	-6%	5µM*	5%	-10%	10µM*	26%
CCOC(=O)C1=C(C)NC2=C(C(=O)CC(C)(C)C2)C1c1ccc(-c2ccccc2)cc1 (centres undefined)	x	x	-23%	x	x	x
O=C1C(Cl)=C(NCCN2CCOCC2)C(=O)c2ncccc21	x	x	5.9µM*	x	x	x
NC(=O)c1ncn([C@@H]2O[C@H](CO)[C@@H](O)[C@@H]2O)n1	x	x	-12%	x	x	x
CCc1ccc(C(=O)CC2(O)C(=O)N(Cc3ccc(C)cc3)c3ccccc32)cc1 (centres undefined)	u	u	i	12µM*	1%	-21%
O=C(CSc1c2c(nc3cc(Cl)ccc13)CCCC2)NCc1ccccc1Cl	u	u	u	-26%	12%	u
CC1C(=O)N2CCCc3cc(S(=O)(=O)Nc4ccc(Br)cc4F)cc1c32 (centres undefined)	4%	-2%	-1%	13µM*	1%	-2%
Cc1ccc(C)c(Nc2nn3c(=O)c4ccc(C(=O)NC5CCCCC5)cc4nc3s2)c1	-21%	12%	-2%	-2%	-4%	-19%
O=C1CC(c2ccccc2)Cc2[nH]c(=O)c(-c3nc(-c4cccc(Cl)c4)cs3)cc21 (centres undefined)	-21%	-16%	u	12µM*	22%	u
CCOC(=O)c1ccc(N2C(=O)c3n[nH]c(C)c3C2c2cccc(Br)c2)cc1 (centres undefined)	u	u	-5%	16µM*	17%	u
SMILES	PMP22 txn prim	p53null 39C kill	OvCa metastasis	mTORC1 inh	p53null 32C kill	S16 F2sN tox
Cc1cc(-c2nc3ncccc3o2)ccc1N	x	u	x	x	11µM*	x
CC1CCN(CCNC(=O)c2ccc(Cn3c(SCc4ccccc4)nc4cccnc43)cc2)CC1	-5%	13µM*	i	-6%	u	u
COc1ccc(/C=C/C(=O)Nc2sc(C)c(C)c2C(=O)O)cc1	-2%	0.79µM*	i	0%	3.2µM*	-8%
Cc1ccc(C(C)C)c(OCC(=O)Nc2cc(-c3nc4ccccc4[nH]3)ccc2C)c1	u	7.9µM*	-15%	13µM*	u	u
COCCCNC(=O)c1ccc(Cn2c(SCc3ccc(F)cc3)nc3cccnc32)cc1	-10%	13µM*	i	-6%	10µM*	-24%
CCc1ccc(C2=CC(c3cccc(OC)c3OC)n3c(nc4ccccc43)N2)cc1 (centres undefined)	u	u	13%	0%	14µM*	u
CC[C@]1(O)C[C@@H]2CN(CCc3c([nH]c4ccccc34)[C@@](C(=O)OC)(c3cc4c(cc3OC)N(C=O)[C@@H]3C45CCN4CC=C[C@](CC)([C@H]45)[C@@H](OC(C)=O)[C@]3(O)C(=O)OC)C2)C1 (some centres undefined)	x	x	-26%	x	x	x
O=C1c2ccccc2-[n+]2ccc3c([nH]c4ccccc43)c21	x	x	2.3µM*	x	x	x
COc1ccc(CNC(=O)c2ccc3c(c2)nc2n3CCCCC2)cc1	-9%	-57%	i	3%	u	3%
CCn1c(CC2C(=O)N(C)c3ccc(Br)cc32)nc2ccccc2c1=O (centres undefined)	u	u	i	u	0%	-21%
CC(c1ccccc1)n1cc2c(c1-c1ccccc1Br)c(=O)n(C)c(=O)n2C (centres undefined)	-7%	10%	-14%	-12%	15%	-9%
O=S(=O)(NCC(c1ccco1)S(=O)(=O)c1cccs1)c1ccc(F)c(C(F)(F)F)c1 (centres undefined)	7.3µM*	-2%	-4%	-7%	0%	2.5µM*
Cc1cc(C)c2oc(-c3cccc(NC(=O)COc4ccc([N+](=O)[O-])cc4)c3)nc2c1	u	-15%	i	21µM*	-26%	-19%
CCOC(=O)c1sc2ccccc2c1S(=O)(=O)N1CCN(c2cccc(C)c2)C(C)C1 (centres undefined)	-4%	-10%	-4%	-20%	-6%	-19%
O=C(Nc1cccc(Cl)c1)c1c(NC(=O)C(F)(F)F)sc2c1CCCC2	13µM*	u	u	-9%	u	u
Oc1ccc([C@@H]2Oc3ccc(O)cc3[C@@H]3CCC[C@@H]32)cc1	x	x	12%	x	x	x
COc1cc(NC(=O)c2cc3ccccn3n2)cc(OC)c1OC	x	-4%	1%	-3%	-16%	x
CCC(C)NC(=O)c1ccc2c(c1)nc1n2CCCCC1 (centres undefined)	u	5µM*	i	-12%	u	2%
Cc1ccc(NC(=O)N2CCc3ccccc32)cc1	x	5µM*	x	x	5.6µM*	x
Cc1ccc2nc(-c3ccc(NC(=O)C(F)(F)F)cc3)sc2c1	-11%	1.3µM*	8%	1%	2µM*	11%
Cc1ccc(C(=O)CC2(O)C(=O)N(Cc3ccccc3)c3ccccc32)c(C)c1 (centres undefined)	-27%	25%	6%	18µM*	34%	u

Source: PubChem
